This passage reports inhibition results from PubChem BioAssay AID651739 (Broad Institute, 2012).

Molecules are shown by their SMILES. About 4,100 (73%) of roughly 5,600 compounds were called active. Another 4% or so got no clear call; they are omitted. So high a share suggests a set chosen from earlier hits. Not all results are given here. A number with no mark means an inactive call.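 Rule for the calls: active = mean replicate inhibition above about 95% and at least 55% of replicates individually reaching it (limit read from the data); inconclusive = only one of the two criteria is met; inactive = neither criterion is met.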

This assay in a line: T. cruzi intracellular proliferation inhibitors, confirmation, cell-based, NIH3T3 host, beta-gal parasite, luminescence, cherry-pick (AID 651739). The conditions noted are these: T. cruzi beta-gal in NIH3T3, GalScreen luminescence, 90 h; at 8.35 µM; hits give high values.
Turning to `O=C(Cc1cccnc1)N1CCCCN2[C@@H](CO)[C@H](c3ccc(C#CC4CCCC4)cc3)[C@@H]2C1`, the inhibition (usually the relative decrease from the control value, in per cent) was 103% (active).
With `C/C=C/c1ccc([C@H]2[C@H](CO)N3CCCCN(C(=O)Cc4ccncc4)C[C@@H]23)cc1` the figure was 99.2% (active); with `COc1ccc(C#Cc2ccc([C@H]3[C@H](CO)N4CCCCN(C(=O)Cc5ccccc5)C[C@@H]34)cc2)cc1`, 95.6% (active).
Take `COc1ccc(-c2ccc([C@H]3[C@H](CO)N4CCCCN(C(=O)Cc5ccncc5)C[C@@H]34)cc2)cc1`: the inhibition was 89.1%.
In the case of `O=C(Cc1ccccn1)N1CCCCN2[C@@H](CO)[C@@H](c3ccc(C#Cc4ccccc4)cc3)[C@@H]2C1`, the inhibition was 112% (active).
